Inconclusive results are not listed. The source made the active and inactive calls. The call rests on the fitted dose curve; in most records, active means well fitted cell-killing curve with a large enough effect; inconclusive means small, poorly fitted or top-dose-only effect, or effect the other way; inactive means no such curve, though single readings can be large or run the other way.
Potency means the concentration at half of the fitted maximal effect.

The nature of one test: Quantitative High-Throughput drug screen in 47 multiple myeloma cell lines against the NCATS MIPE library collection: H1112_PLB cell viability assay (AID 1918967; further: nearly all actives have a fitted effect of over 30% in size). The following applies: H1112 myeloma cells viability, ATP luminescence, 48 h; series mostly up to 45.8 µM; viability: at the top concentration. The method, boiled down: (§1)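 Viability readout: CellTiter-Glo luminescence following 5 min room-temperature incubation with reagent. Prior exposure: 48 h, 37C, humidified 5% CO2, 500 cells per well.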
Turning to `NC(=O)Nc1cc(-c2cccc(F)c2)sc1C(=O)N[C@H]1CCCNC1`, the Potency is 1.48 µM (active).
Same read-out and setting: next, `Nc1nccc(Oc2ccc(NC(=O)c3c[nH]cc(-c4ccc(F)cc4)c3=O)cc2F)c1Cl`: 20.9 µM (active).
Regarding `COc1cc2c(Oc3ccc(NC(=O)C4(C(=O)Nc5ccc(F)cc5)CC4)cc3F)ccnc2cc1OCCCN1CCOCC1`, the Potency was 16.6 µM (active).
`COC(=O)C1=C(C)NC(C)=C(C(=O)OCCN2CCN(C(c3ccccc3)c3ccccc3)CC2)C1c1cccc([N+](=O)[O-])c1` (stereo unspecified): the viability (commonly a read-out of living cells in per cent, often relative to untreated cells) is 110% (inactive).
Take `O=C(Cc1ccc(-c2ccc(OCCN3CCOCC3)cc2)cn1)NCc1ccccc1`: the Potency was 0.0187 µM (active).

A further test is described as follows: Quantitative High-Throughput drug screen in 47 multiple myeloma cell lines against the NCATS MIPE library collection: Karpas25_ECACC cell viability assay (AID 1918968; further: nearly all actives have a fitted effect of over 35% in size;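 on viability (% of control): 100% = DMSO only wells and 0% = media only wells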). The following applies: Karpas25 myeloma viability, CellTiter-Glo ATP, 48 h; series mostly up to 45.8 µM; viability (% of control): at the top concentration. The method, boiled down: as §1
(Cellular ATP, detected with luciferase, serves as a proxy for viable cell number.)
Turning to `Cc1ccc(C(N)=O)cc1Nc1nccc(-c2cn(C(C)C)c3cnccc23)n1`, the Potency was 3.72 µM (active).
As for `N#CCNC(=O)c1ccc(-c2ccnc(Nc3ccc(N4CCOCC4)cc3)n2)cc1`, the Potency is 9.35 µM (active).
`c1ccc2c(CCNc3ccc(Nc4ccncc4)cc3)c[nH]c2c1`: the Potency was 20.9 µM (active).
Same read-out and setting: the figure for `C#Cc1cccc(Nc2ncnc3cc(OC)c(OCCCCCCC(=O)NO)cc23)c1` is 0.0526 µM (active); for `C[C@@H](Oc1cc(-n2cnc3ccc(CN4CCN(C)CC4)cc32)sc1C(N)=O)c1ccccc1C(F)(F)F` it is 20.9 µM (active).
On to `CN(c1ncccc1CNc1nc(Nc2ccc3c(c2)CC(=O)N3)ncc1C(F)(F)F)S(C)(=O)=O`, for which the Potency was 3.32 µM (active).
Still for that read-out and setting: the figure for `Cc1ccc(NC(=O)C2(c3ccc4c(c3)OC(F)(F)O4)CC2)nc1-c1cccc(C(=O)O)c1` is 0.0332 µM (active); for `CCCCN1CCC(CNC(=O)c2c3n(c4ccccc24)CCCO3)CC1` it is 8.33 µM (active).
As to `Fc1cc(-c2cccc3ncc(-c4cnn(C5CCNCC5)c4)nc23)cc(F)c1CN1CCOCC1`, the Potency is 7.43 µM (active).
In the case of `CCCn1c(=O)c2[nH]c(-c3cnn(Cc4cccc(C(F)(F)F)c4)c3)nc2n(CC)c1=O`, the “viability (% of control)” value is 110% (inactive).
The same measure, in the same setting: the figure for `COc1ccc(-n2nc(C(N)=O)c3c2C(=O)N(c2ccc(N4CCCCC4=O)cc2)CC3)cc1` is 148% (inactive).
Take `O=C(CCCCCCNC(=O)c1cnc(N(c2ccccc2)c2ccccc2)nc1)NO`: the Potency was 4.18 µM (active).
Consider `O=C(CCCCCCC(=O)Nc1ccc([C@H]2O[C@@H](CSc3nc(-c4ccccc4)c(-c4ccccc4)o3)C[C@@H](c3ccc(CO)cc3)O2)cc1)NO`, for which the Potency was 9.35 µM (active).
Turning to `COc1ccc(OC)c(-c2nnc3ccc(-c4ccc(OC)c(O[C@@H]5CCOC5)c4)nn23)c1`, the Potency is 6.62 µM (active).
Still for that read-out and setting: the figure for `COc1cc(C(C)C)c2c(c1)S(=O)(=O)N(COc1cc(=O)n3cccc(OCCN4CCCCC4)c3n1)C2=O` is 13.2 µM (active); for `C[C@@H](Oc1cc(-c2cnn(C3CCNCC3)c2)cnc1N)c1c(Cl)ccc(F)c1Cl` it is 2.35 µM (active); for `CCN1CCN(CC(=O)Nc2ccc(-c3cccc4c(=O)cc(N5CCOCC5)oc34)c3sc4ccccc4c23)CC1` it is 0.264 µM (active).
Still for that read-out and setting: next, `OCc1ccc(-c2ccc(-c3ccc(CO)s3)o2)s1`: 3.72 µM (active).
Same read-out and setting: the figure for `O=C(c1ccc(Nc2nccc(-c3cc4ccccc4s3)n2)cc1)N1CCC(N2CCCC2)CC1` is 4.18 µM (active); for `O=C(Nc1cn[nH]c1-c1nc2ccc(CN3CCOCC3)cc2[nH]1)NC1CC1` it is 1.87 µM (active).
In the case of `CC(C)c1ccc(Cn2ccc3c4c(N)nc(NC5CC5)nc4ccc32)cc1`, the Potency is 5.9 µM (active).
As to `Cc1cn(-c2cc(NC(=O)c3ccc(C)c(Nc4nccc(-c5cccnc5)n4)c3)cc(C(F)(F)F)c2)cn1`, the “viability (% of control)” value was 102% (inactive).
In the case of `OCCCNc1cc(-c2ccnc(Nc3cccc(Cl)c3)n2)ccn1`, the Potency is 0.0418 µM (active).
Still for that read-out and setting: the figure for `C[C@H]1C[C@@H]2[C@@H]([C@@H](O)C[C@@]3(C)[C@H]2CC[C@]3(O)C(=O)CO)[C@@]2(C)C=CC(=O)C=C12` is 0.105 µM (active); for `NC(=O)Nc1cc(-c2cccc(F)c2)sc1C(=O)N[C@H]1CCCNC1` it is 0.59 µM (active); for `Nc1nccc(Oc2ccc(NC(=O)c3c[nH]cc(-c4ccc(F)cc4)c3=O)cc2F)c1Cl` it is 16.6 µM (active).
The same measure, in the same setting: the figure for `COc1cc2c(Oc3ccc(NC(=O)C4(C(=O)Nc5ccc(F)cc5)CC4)cc3F)ccnc2cc1OCCCN1CCOCC1` is 0.935 µM (active).
Take `COC(=O)C1=C(C)NC(C)=C(C(=O)OCCN2CCN(C(c3ccccc3)c3ccccc3)CC2)C1c1cccc([N+](=O)[O-])c1` (stereo unspecified): the “viability (% of control)” value is 113% (inactive).
With `O=C(Cc1ccc(-c2ccc(OCCN3CCOCC3)cc2)cn1)NCc1ccccc1`, the Potency was 0.0418 µM (active).

A further test can be described thus: Quantitative High-Throughput drug screen in 47 multiple myeloma cell lines against the NCATS MIPE library collection: KMS27_JCRB cell viability assay (AID 1918970). Further: nearly all actives have a fitted effect of over 30% in size.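 On viability (% of DMSO): 100% = DMSO-only wells and 0% = media-only wells without cells.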 The conditions noted are these: KMS27 myeloma cells, CellTiter-Glo ATP viability, 48 h; series mostly up to 45.8 µM; viability (% of DMSO): at the top concentration. The gist of the method:
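ATP-based viability (CellTiter-Glo luminescence) is measured in cells treated 48 h with approved and investigational drugs at 37 °C. Controls are DMSO-only wells for full viability and media-only wells for none.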
Take `Cc1ccc(C(N)=O)cc1Nc1nccc(-c2cn(C(C)C)c3cnccc23)n1`: the Potency was 3.32 µM (active).
On the same count and under the same terms, next, `C#Cc1cccc(Nc2ncnc3cc(OC)c(OCCCCCCC(=O)NO)cc23)c1`: 0.0743 µM (active).
The same measure, in the same setting: the figure for `CN(c1ncccc1CNc1nc(Nc2ccc3c(c2)CC(=O)N3)ncc1C(F)(F)F)S(C)(=O)=O` is 2.64 µM (active).
As to `COc1ccc(-n2nc(C(N)=O)c3c2C(=O)N(c2ccc(N4CCCCC4=O)cc2)CC3)cc1`, the “viability (% of DMSO)” value was 96.4% (inactive).
`O=C(CCCCCCNC(=O)c1cnc(N(c2ccccc2)c2ccccc2)nc1)NO`: the Potency was 5.26 µM (active).
Regarding `O=C(CCCCCCC(=O)Nc1ccc([C@H]2O[C@@H](CSc3nc(-c4ccccc4)c(-c4ccccc4)o3)C[C@@H](c3ccc(CO)cc3)O2)cc1)NO`, the “viability (% of DMSO)” value was 132% (inactive).
Consider `COc1ccc(OC)c(-c2nnc3ccc(-c4ccc(OC)c(O[C@@H]5CCOC5)c4)nn23)c1`, for which the Potency was 8.33 µM (active).
Regarding `C[C@@H](Oc1cc(-c2cnn(C3CCNCC3)c2)cnc1N)c1c(Cl)ccc(F)c1Cl`, the Potency is 26.4 µM (active).
The same measure, in the same setting: next, `CCN1CCN(CC(=O)Nc2ccc(-c3cccc4c(=O)cc(N5CCOCC5)oc34)c3sc4ccccc4c23)CC1`: 0.418 µM (active); `OCc1ccc(-c2ccc(-c3ccc(CO)s3)o2)s1`: 0.0118 µM (active).
With `O=C(c1ccc(Nc2nccc(-c3cc4ccccc4s3)n2)cc1)N1CCC(N2CCCC2)CC1`, the Potency was 4.18 µM (active).
On the same count and under the same terms, the figure for `O=C(Nc1cn[nH]c1-c1nc2ccc(CN3CCOCC3)cc2[nH]1)NC1CC1` is 3.32 µM (active); for `CC(C)c1ccc(Cn2ccc3c4c(N)nc(NC5CC5)nc4ccc32)cc1` it is 0.372 µM (active).
As for `OCCCNc1cc(-c2ccnc(Nc3cccc(Cl)c3)n2)ccn1`, the Potency was 0.0418 µM (active).
Same read-out and setting: the figure for `NC(=O)Nc1cc(-c2cccc(F)c2)sc1C(=O)N[C@H]1CCCNC1` is 0.59 µM (active); for `COc1cc2c(Oc3ccc(NC(=O)C4(C(=O)Nc5ccc(F)cc5)CC4)cc3F)ccnc2cc1OCCCN1CCOCC1` it is 9.35 µM (active).
`COC(=O)C1=C(C)NC(C)=C(C(=O)OCCN2CCN(C(c3ccccc3)c3ccccc3)CC2)C1c1cccc([N+](=O)[O-])c1` (stereo unspecified): the “viability (% of DMSO)” value is 112% (inactive).

The values above are taken from PubChem BioAssay (NCATS).
